Data on 13 compounds can be found in PubChem BioAssay (NCATS).

Values joined by “and” are separate entries in the source; they are usually repeats but may differ in a detail not shown here. Equal entries are not always repeated. Records with an inconclusive call do not appear. Active and inactive are the calls of the source. Calls follow the shape of the dose curve; as a rule, active = well fitted activation curve with a large enough effect; inconclusive = small, poorly fitted or top-dose-only effect; inactive = no such curve, though single readings can be large or run the other way.
Potency is read from the fitted curve at half-maximal effect.

Sequence of Cellular tumor antigen p53 (Homo sapiens) (P04637 whole entry, looked up): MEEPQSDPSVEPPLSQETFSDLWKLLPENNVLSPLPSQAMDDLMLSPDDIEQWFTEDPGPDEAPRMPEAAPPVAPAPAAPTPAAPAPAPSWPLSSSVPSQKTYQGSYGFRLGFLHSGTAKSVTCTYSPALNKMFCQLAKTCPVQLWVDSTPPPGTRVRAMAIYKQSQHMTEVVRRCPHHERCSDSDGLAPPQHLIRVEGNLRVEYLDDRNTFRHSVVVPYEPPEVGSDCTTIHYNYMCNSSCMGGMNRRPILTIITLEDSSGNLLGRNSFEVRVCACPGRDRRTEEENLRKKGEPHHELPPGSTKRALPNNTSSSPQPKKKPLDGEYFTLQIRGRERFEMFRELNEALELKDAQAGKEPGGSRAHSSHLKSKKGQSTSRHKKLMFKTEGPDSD

The target in the test is Cellular tumor antigen p53 (Homo sapiens) (UniProt P04637). Briefly: Primary qHTS for small molecule compounds that upregulate eGFP-tagged delta133p53alpha (in N-terminal) cells. (AID 2060322). Also: nearly all actives have a fitted effect of over 75% in size.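 As to activation: cells pre-induced with doxycycline then dosed without doxycycline; series mostly up to about 56 µM; 0% = DMSO vehicle and 100% = reference activator.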 The settings on record: NCI-H358 eGFP-delta133p53alpha fluorescence, 24 h; activation: hits give high values. Summed up:
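NCI-H358 cells pre-induced 24 h with 10 ng/ml doxycycline for eGFP-delta133p53alpha, plated dox-free and exposed 24 h at 37C to titrated compounds. Fixed, Hoechst-stained; gated GFP peak intensity by laser scanning cytometry, normalized to DMSO (0%) and 57.5 uM 5-azacytidine (100%).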
With `Cc1ccc(NC2=CC(=O)c3sc(C)nc3C2=O)cc1`, the Potency was 3.85 µM (active).
For the compound `CCOC1OC(=O)C[C@H]1NC(=O)[C@@H]1CCCN1C(=O)[C@@H](NC(=O)c1ccc(N)c(Cl)c1)C(C)(C)C` (stereo partly drawn), the activation is 110% (inactive).
On the same count and under the same terms, with `NS(=O)(=O)c1cc2c(cc1Cl)CN(C1CCCCC1)C2=O` the figure was 20.9% (inactive); with `CCCCC(CC)COC(=O)c1ccccc1C(=O)O` (stereo not drawn), -12.6% (inactive).
Same read-out and setting: with `C[N+]1(C)CCC(OC(=O)C(O)(c2ccccc2)C2CCCC2)C1` (stereo not drawn) the figure was 7.34% (inactive); with `O=C(N[C@H](CO)[C@H](O)c1ccc([N+](=O)[O-])cc1)C(Cl)Cl`, 15.3% (inactive) and -2.04% (inactive); with `CON=C(C(=O)N[C@@H]1C(=O)N2C(C(=O)O)=C(CSC(=O)c3ccco3)CS[C@H]12)c1csc(N)n1`, 4.83% (inactive).
`O=C(O)c1ccc(-c2cc3cccnc3c(-c3ccc4nonc4c3)n2)cc1`: the activation is 3.89% (inactive).
The same measure, in the same setting: with `CO[C@H]1C=CO[C@@]2(C)Oc3c(C)c(O)c4c(O)c(c(C=NN5CCN(C)CC5)c(O)c4c3C2=O)NC(=O)C(C)=CC=C[C@H](C)[C@H](O)[C@@H](C)[C@@H](O)[C@@H](C)[C@H](OC(C)=O)[C@H]1C` the figure was 3.33% (inactive); with `COc1ccccc1OCC(O)CO` (stereo not drawn), -10.9% (inactive); with `CC(C)CCCC(C)CCCC(C)CCCCC(C)CCCC(C)CCCC(C)C` (stereo not drawn), 14.1% (inactive).
On the same count and under the same terms, the value for `N#CC1(c2ccc(F)cc2)CCC(=O)CC1` was -18.6% (inactive); that for `Cc1noc(NS(=O)(=O)c2ccc(N)cc2)c1C` was 9.21% (inactive) and -0.487% (inactive).
